25 compounds from PubChem BioAssay AID624381 (The Scripps Research Institute Molecular Screening Center, 2012) can be followed below.

About 430 (19%) of roughly 2,300 compounds were called active. The list is a sample of the results. Values without a mark were called inactive.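 Rule for the calls: active = mean activation across triplicates above the hit threshold derived in the original primary screen (cut at about 15% in these data); inactive = the rest.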

5-hydroxytryptamine receptor 2A (Mus musculus), sequence (P35363 whole entry, looked up): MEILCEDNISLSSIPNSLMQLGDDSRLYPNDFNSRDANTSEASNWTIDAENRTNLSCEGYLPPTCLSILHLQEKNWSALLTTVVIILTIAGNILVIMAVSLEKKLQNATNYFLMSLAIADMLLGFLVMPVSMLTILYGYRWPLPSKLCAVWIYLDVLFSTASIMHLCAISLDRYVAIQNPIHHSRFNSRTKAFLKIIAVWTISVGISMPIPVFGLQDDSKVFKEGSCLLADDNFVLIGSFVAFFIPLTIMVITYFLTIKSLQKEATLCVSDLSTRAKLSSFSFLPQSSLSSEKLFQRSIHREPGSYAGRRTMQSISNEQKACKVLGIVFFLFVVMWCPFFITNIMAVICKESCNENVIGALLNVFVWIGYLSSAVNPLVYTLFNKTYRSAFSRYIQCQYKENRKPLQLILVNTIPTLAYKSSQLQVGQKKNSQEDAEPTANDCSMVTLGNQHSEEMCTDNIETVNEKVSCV

The assay concerns the target 5-hydroxytryptamine receptor 2A (Mus musculus) (UniProt P35363). Kind of assay: agonist activity at mouse 5-HT2A receptor – cell-based, luminescence, CHO-K1 PathHunter, triplicate, confirmation (AID 624381). The conditions noted are these: CHO-K1 PathHunter beta-arrestin recruitment, at 7.6 µM, stronger effect = higher value, DMSO 0%, 30 µM serotonin 100%. (In general: Recruitment of arrestin is a read-out of receptor activation apart from second messengers.)
In the case of `CCOCCCNC(=O)Cc1cc(=O)[nH]c(=O)[nH]1`, the activation is -1.89%.
Turning to `CCOC(=O)/C=c1\s/c(=C\c2ccccc2OC)c(=O)n1CC(=O)N1CCOCC1`, the activation was -3.42%.
In the case of `Cc1ccc(CN2CCN(c3ncccn3)CC2)c(C)c1` it was 118% (active).
As for `CCOC(=O)[C@]12CCCC=C1N(Cc1ccc3c(c1)OCO3)C(=O)[C@H](CC(=O)NCc1cccs1)C2`, the activation was -3.55%.
As for `Cc1ccc(S(=O)(=O)N2CCN(c3ncnc4ccccc34)CC2)cc1`, the figure is 9.56%; as for `COc1ccc(NS(=O)(=O)c2cc(C(=O)Nc3ccccc3C(=O)O)ccc2C)cc1`, 5.94%; as for `COc1ccc(/C=N/Nc2ccccc2C(=O)O)cc1`, 4.6%.
With `COc1cccc(NC(=O)CSc2nnc(-c3cccnc3)o2)c1`, the activation is -0.15%.
In the case of `Cc1[nH]c2ccccc2c1CCN(Cc1cccs1)C(=S)NC(C)(C)C` it was 4.41%.
As for `COc1ccc(C2c3[nH]c4ccccc4c3C[C@H]3C(=O)N(CC(C)C)CC(=O)N23)c(OC)c1` (stereo not given in full), the figure is 0.84%.
As for `C/C(=N\NC(=S)NC1CCCCC1)c1ccc(C)o1`, the figure is 29.7% (active).
For `O=C(NCCCN1CCN(c2ccccc2F)CC1)C1CCC(=O)N1C1CCCCC1` (stereo not given), the activation was 41.4% (active).
In the case of `CN(C)[C@@H]1C(=O)C(C(N)=O)=C(O)[C@@]2(O)C(=O)C3=C(O)c4c(O)ccc(Cl)c4[C@@H](O)[C@H]3C[C@@H]12` it was 40.1% (active); in that of `CCOC(=O)c1ccc(NC(=O)Cn2cnc3cc(C)c(C)cc32)cc1`, -2.29%.
In the case of `Cc1ccc2c(c1)NCC(C(=O)NC1CCC(C)CC1)O2` (stereo not given) it was -3.96%.
In the case of `C[C@@H]1ON(C)[C@H]2C[C@H]3c4cc(N5CCN(C)CC5)ccc4CCN3C(=O)[C@@H]12` it was 4.65%; in that of `CNCC(O)c1ccc(O)c(O)c1` (stereo not given), 136% (active).
With `O=C(c1ccco1)N1CCN(CCOc2ccccc2)CC1`, the activation is 34.5% (active).
As for `Cc1ccc2nc(-c3ccncc3)cc(C(=O)Nc3ccncc3)c2c1`, the figure is 12.6%.
`Cc1oc2cc(Br)c(O)c(Br)c2c1C(=O)c1ccccc1`: the activation is -2.71%.
As for `O=C1CCc2cc(S(=O)(=O)N3CCC(C(=O)NCc4ccccc4Cl)CC3)ccc2N1`, the figure is -6.01%; as for `O=C(O)C1C2C=CC(O2)C1C(=O)NCCc1cccc(Cl)c1` (stereo not given), 4.65%; as for `CCCN(CCc1ccccc1)C1CCc2c(O)cccc2C1` (stereo not given), 164% (active).
In the case of `O=C(O)c1ccc(S(=O)(=O)N2CCC(Cc3ccccc3)CC2)cc1` it was -0.19%.
As for `COc1ccc(N2CC(C(=O)NCCN3C(=O)S/C(=C\c4cccnc4)C3=O)CC2=O)c(OC)c1` (stereo not given), the figure is -1.44%.
